# About 83,000 compounds went through this panel and 20% of them were active in at least one assay; those are over-represented in the sample as a whole.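 Note: values are percent growth. 100 is the growth of untreated cells, values between 100 and 0 indicate rising inhibition; between -100 and 0 indicates cell death.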 A number with no mark means an inactive call. Active and inactive are the calls of the source.
# Tested on: NCI-H23 lung
# Assay: NCI-60 one-dose screen, 48 h (100 = growth as untreated, 0 = no growth, -100 = all killed)
# Conditions: 10 µM unless noted
# Description: Growth inhibition of the NCI-H23 human Non-Small Cell Lung tumor cell line is measured as a screen for anti-cancer activity. Cells are grown in 96 well plates and exposed to the test compound for 48 hours. Compounds are tested at a single concentration, which is 10^-5 M for most compounds. The reported endpoint is percent growth (GI% or GIPRCNT), where numbers from 0 - 100% represent growth inhibition, and numbers from -100% - 0 represent cell death. For example, a value of 40 represents 60% growth inhibition. A value of 0 means no net growth occurred over the course of the experiment. A value of -40 indicates 40% of cells at the beginning of the experiment died by the end of the experiment. A value of -100 means all cells are dead at the end of the experiment.
# NCI-60 Human Tumor Cell Lines Screen was performed using the standard one-dose NCI protocol, which is described in more detail at https://dtp.cancer.gov/discovery_development/nci-60/default.htm.
# Compounds with GIPRCNT values below 10 were considered active. Activity score was based on GIPRCNT using the following formula: […]
# Score is 0 for GIPRCNT values of 100 or above, 50 for GIPRCNT values of 0, and 100 for GIPRCNT values of -100.
row,Structure (SMILES),growth
1,COC(=O)[C@]12CC[C@@H](C)[C@H](C)[C@@H]1C1=CC[C@@H]3[C@@]4(C)C(C=O)=C[C@@](C)(COC(C)=O)[C@@H]4[C@H](O)C[C@@]3(C)[C@]1(C)CC2,-12.8% (active)
2,Cc1cc(NCc2cc(Nc3ccnc4cc(Cl)ccc34)ccc2F)nc(Cl)n1,32.8%
3,C#CCOc1nc(C)cc(C)c1C#N,95.6%
4,COc1cc(/C=N/Nc2ncc(-c3cc4cc5c(cc4o3)OCO5)s2)cc(OC)c1OC,53%
5,CN(C)c1ccc(/C=C/C(=O)c2cccc(Nc3nc(Nc4ccccc4)nc(Nc4ccccc4)n3)c2)cc1,82.7%
6,Cn1ccc2c(c1=O)C(=O)c1nccc3c1c-2nc1ccccc13,-66.6% (active)
7,O=C1C=C[C@]2(C[C@@H](c3cccc(C(F)(F)F)c3)O[C@@H](c3cccc(C(F)(F)F)c3)O2)O1,50.1%
8,COc1cc(-c2nc(N3CCN(C)CC3)c3ccccc3n2)cc(OC)c1OC,74.4%
9,COC(=O)c1c2c(c(C)[n+]([O-])c1C)C(=O)C(NCc1ccc(F)cc1)=CC2=O,31%
10,COC(=O)[C@H](CSC)N(C)C(=O)[C@@H]1CSSC[C@@H](NC(=O)c2nc3ccccc3cc2O)C(=O)NCC(=O)N1C,84.9%
11,Clc1ccc(-c2c3ccc(=[N+]4CCCCC4)cc-3oc3cc(N4CCCCC4)ccc23)cc1,-85.2% (active)
12,O=C1OC(c2nc3ccccc3s2)=C/C1=C\c1ccc(O)cc1,98.9%
13,CC/C=C\C/C=C\C[C@H](O)C/C=C1/C(=O)C=C[C@@H]1C/C=C\CCCC(=O)O,61.8%
14,Cn1cc(-c2csc(-c3ccccc3)n2)c2cccnc21,-54.3% [100 µM] (active)
15,COc1cc2c(cc1-c1c(C)noc1C)ncc1nc(C3CCC(F)(F)CC3)n(C3CCC(OC(F)F)CC3)c12 (stereo not given),68.3%
16,CS(=O)(=O)c1ccc(Nc2nc(N[C@H]3CCCC[C@H]3N)nc3cc[nH]c(=O)c23)cc1,-5.38% (active)
17,Cc1ccc(N(C(=O)CCc2c[nH]c3ccccc23)[C@H](C(=O)Nc2ccc(Cl)cc2)c2cccc([N+](=O)[O-])c2)cc1,92.8%
18,CC1(C)CC(=O)CC2(C1)N=C(N)Nc1nc3ccccc3n12 (stereo not given),101%
19,O=C(c1ccccc1)c1c(/C=C/c2ccccc2)nc2ccccc2c1/C=C/c1ccc(Br)cc1,94.5%
20,COc1cccc(C(=O)NCCNc2cc(-c3cn(-c4ccccc4)nc3-c3cccc(OC)c3)ccn2)c1,59.7%

row,Structure (SMILES),growth
1,N/C(=N/N=C/c1ccccc1)N/N=C\c1ccccc1,66.6%
2,COc1cccc(-c2nc3sccn3c2/C=C/C(=O)c2ccc(C(F)(F)F)cc2)c1,95%
3,CCOC(=O)c1ccc(N2NC(=O)/C(=C/c3ccc([N+](=O)[O-])o3)C2=O)cc1,108%
4,COc1cc(C(=O)/C=C/c2c(C(F)(F)F)nc3sccn23)cc(OC)c1OC,1.76% (active)
5,O=C(CSc1nccc(Nc2ccc(S(=O)(=O)Nc3nccs3)cc2)n1)c1ccc(F)cc1,97.6%
6,COc1ccc(-c2cc(-c3cc(OC)c(OC)c(OC)c3)c(C#N)c(N3CCOCC3)n2)cc1O,-6.35% (active)
7,CC(=O)N1N=C(c2ccc(Nc3nc(Nc4ccc(F)cc4)nc(Nc4ccc(F)cc4)n3)cc2)CC1c1cccc([N+](=O)[O-])c1 (stereo not given),78.9%
8,O=c1c2c3c(sc2nc(N/N=C/c2ccc(Br)cc2)n1Cc1ccccc1)CCCC3,68.2%
9,NS(=O)(=O)c1ccc(-n2nc(C(=O)N/N=C\c3ccc(F)cc3)cc2-c2ccc(Cl)cc2)cc1,84.2%
10,CC(C)(C)C(CCc1ccc(Cl)cc1)N1CCN(C2CCCCC2)CC1 (stereo not given),47.5%
11,C[C@@]1(CCC#N)[C@H]2CC[C@@H]3[C@H]4[C@H](C(=O)/C=C/c5cccnc5)CC[C@]4(C#N)CC[C@@]3(C)[C@]2(C)CC[C@H]1C(=O)/C=C/c1cccnc1,62.8%
12,COC(=O)c1ccc(CSc2nnc(-c3c(C)nc4ccc(C)cn34)o2)cc1,85.9%
13,CCCCn1c(=O)c2c(nc3n2CCCN3CCc2ccc(OCC(=O)NCCN(CC)CC)cc2)n(CCCC)c1=O,68.7%
14,Cc1cccc(Cc2cnc(NC(=O)c3ccc4nnsc4c3)s2)c1,92.7%
15,COc1ccc2occ(C3=C(c4c[nH]c5ccccc45)C(=O)N(O)C3=O)c2c1,86.3%
16,CCCCCCCCCCCCCCCCCCOc1ccc(CC(=O)OCC[N+]2(C)CCCC2)cc1,93.2%
17,O=S(=O)(NCCCNc1cc(-c2c(-c3cccc(O)c3)nc3sccn23)ccn1)c1cccc(Cl)c1,49.1%
18,COc1ccc(C2=NN(C(=O)c3cc(OC)c(OC)c(OC)c3)C(c3ccc(Cl)cc3)C2)cc1OC (stereo not given),-7.6% (active)
19,O=c1c2c3c(sc2n2c(-c4cn(-c5ccccc5)nc4-c4ccc(Cl)cc4)nnc2n1Cc1ccccc1)CCCC3,94.3%
20,COc1cc(C2CC(c3cc(OC)c(OCCCOc4ccc(-n5c(/C=C/c6ccccc6)nc6ccccc6c5=O)cc4)c(OC)c3)=NO2)cc(OC)c1OC (stereo not given),112%
